The text below walks through data of ChEMBL document CHEMBL3988442, “University of Dundee, Small-Polar-MMV Screening Library” (2021).

Structures are written as SMILES. For some of these results: Results with a measured potency or affinity are listed apart.

Set-up in all cases: scale not given: direction of the effect not stated beside the values
In assay [1] the target is Protein translocase subunit SecA (Escherichia coli (strain K12)) (UniProt P10408). The assay is described as follows: Assay to Identify E. coli SecA ATPase Inhibitors. The format is functional. The following applies: 30 µM.
Protein translocase subunit SecA (Escherichia coli (strain K12)), sequence (P10408 whole entry): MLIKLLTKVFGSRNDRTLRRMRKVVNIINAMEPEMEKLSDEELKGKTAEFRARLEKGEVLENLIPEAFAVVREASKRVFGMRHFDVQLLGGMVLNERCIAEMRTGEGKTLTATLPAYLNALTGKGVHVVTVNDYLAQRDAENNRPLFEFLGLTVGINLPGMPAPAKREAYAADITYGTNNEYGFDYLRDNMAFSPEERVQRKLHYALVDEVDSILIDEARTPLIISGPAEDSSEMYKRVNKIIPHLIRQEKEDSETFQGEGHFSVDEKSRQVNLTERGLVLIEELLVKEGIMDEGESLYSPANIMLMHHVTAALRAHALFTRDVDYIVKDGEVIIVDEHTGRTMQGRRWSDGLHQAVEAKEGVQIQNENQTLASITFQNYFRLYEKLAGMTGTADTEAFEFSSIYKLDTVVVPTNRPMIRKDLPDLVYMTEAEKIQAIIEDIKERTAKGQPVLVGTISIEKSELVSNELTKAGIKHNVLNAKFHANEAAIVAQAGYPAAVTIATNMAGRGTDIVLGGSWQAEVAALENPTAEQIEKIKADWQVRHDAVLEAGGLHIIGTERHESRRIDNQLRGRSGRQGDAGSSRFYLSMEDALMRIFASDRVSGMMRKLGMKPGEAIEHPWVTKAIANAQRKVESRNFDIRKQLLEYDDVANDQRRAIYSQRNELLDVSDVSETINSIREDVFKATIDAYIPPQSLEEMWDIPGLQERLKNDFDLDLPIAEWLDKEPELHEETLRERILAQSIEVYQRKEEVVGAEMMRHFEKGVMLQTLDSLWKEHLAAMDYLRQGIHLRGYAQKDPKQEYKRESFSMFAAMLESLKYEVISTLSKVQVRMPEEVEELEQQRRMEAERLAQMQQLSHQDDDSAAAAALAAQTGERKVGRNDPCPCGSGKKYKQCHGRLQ
Assay [2] addresses T1, Ubiquitin-activating enzyme e1, putative (Leishmania donovani (strain BPK282A1)) (UniProt E9BSI1).
T1 sequence (whole entry): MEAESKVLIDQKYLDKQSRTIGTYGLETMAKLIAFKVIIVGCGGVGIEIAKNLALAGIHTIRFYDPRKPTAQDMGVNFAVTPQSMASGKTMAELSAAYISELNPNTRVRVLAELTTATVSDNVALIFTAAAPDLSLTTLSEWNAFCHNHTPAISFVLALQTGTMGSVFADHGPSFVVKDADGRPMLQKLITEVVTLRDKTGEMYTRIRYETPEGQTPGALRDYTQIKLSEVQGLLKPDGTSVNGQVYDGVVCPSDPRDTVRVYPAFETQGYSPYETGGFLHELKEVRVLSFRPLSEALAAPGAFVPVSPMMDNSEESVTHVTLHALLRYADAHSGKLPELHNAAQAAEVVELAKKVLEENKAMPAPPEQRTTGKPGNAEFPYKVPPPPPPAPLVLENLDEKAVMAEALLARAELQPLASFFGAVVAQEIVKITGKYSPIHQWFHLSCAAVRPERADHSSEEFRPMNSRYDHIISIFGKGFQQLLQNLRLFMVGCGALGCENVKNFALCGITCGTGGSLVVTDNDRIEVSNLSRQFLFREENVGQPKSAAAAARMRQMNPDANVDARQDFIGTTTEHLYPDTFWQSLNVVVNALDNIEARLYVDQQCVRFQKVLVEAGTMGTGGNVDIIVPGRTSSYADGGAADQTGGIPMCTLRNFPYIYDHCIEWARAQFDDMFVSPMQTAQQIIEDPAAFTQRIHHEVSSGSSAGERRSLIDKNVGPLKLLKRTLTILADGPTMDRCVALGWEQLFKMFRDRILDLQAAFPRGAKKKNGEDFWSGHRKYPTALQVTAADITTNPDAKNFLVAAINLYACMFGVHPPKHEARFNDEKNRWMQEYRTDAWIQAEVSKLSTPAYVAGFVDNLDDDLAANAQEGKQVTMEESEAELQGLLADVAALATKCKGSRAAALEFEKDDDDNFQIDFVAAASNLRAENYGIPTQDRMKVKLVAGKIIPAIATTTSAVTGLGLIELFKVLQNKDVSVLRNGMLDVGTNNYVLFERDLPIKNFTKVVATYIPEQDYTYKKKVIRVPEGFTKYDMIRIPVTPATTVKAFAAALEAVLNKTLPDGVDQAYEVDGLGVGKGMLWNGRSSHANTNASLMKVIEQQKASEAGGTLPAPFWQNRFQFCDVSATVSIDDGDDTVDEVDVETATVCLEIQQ
Description: Leishmania donovani Ubiquitin Activating Enzyme (LdE1). The format is functional. The following applies: 30 µM.

The target in assay [3] is AMP-activated protein kinase, AMPK (Homo sapiens) (UniProt P54646+O43741+P54619+Q9UGJ0+Q9Y478+Q13131+Q9UGI9). The assay is described as follows: AMP-dependent Kinase enzyme assay. An in vitro enzyme assay that detects ADP turnover that is directly proportional to AMPK activity. This uses naive AMPK that is activated during the assay with MK-8722. The format is functional. The following applies: 30 µM.

Assay [4] has as its target Sialic acid-binding Ig-like lectin 9 (Homo sapiens) (UniProt Q9Y336). The assay is described as follows: Hs-Siglec9 ALPHAscreen SOP 20170721. The following applies: 10 µM.
The subject of assay [5] is Trypanosoma cruzi. The assay is described as follows: Trypanosoma cruzi phosphomannomutase and mannose-1-phosphate guanylyltransferase assay. Format: functional. The following applies: 10 µM.
Assay [6] deals with T2, Arginase-2, mitochondrial (Homo sapiens) (UniProt P78540).
T2 sequence (whole entry): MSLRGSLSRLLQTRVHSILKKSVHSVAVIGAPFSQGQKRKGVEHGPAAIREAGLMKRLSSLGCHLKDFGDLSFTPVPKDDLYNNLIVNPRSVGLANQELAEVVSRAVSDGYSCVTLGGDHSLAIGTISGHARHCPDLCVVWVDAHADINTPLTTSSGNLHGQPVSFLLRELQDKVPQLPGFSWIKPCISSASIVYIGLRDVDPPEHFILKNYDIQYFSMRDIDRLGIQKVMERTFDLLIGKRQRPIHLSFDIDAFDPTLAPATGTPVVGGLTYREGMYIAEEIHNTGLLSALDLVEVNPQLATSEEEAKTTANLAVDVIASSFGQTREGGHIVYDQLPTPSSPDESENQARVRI
The assay is described as follows: in vitro enzyme assay to detect the production of urea directly proportional to the activity of Arginase II. Note: in the data most compounds retested in dose-response had high values. The format is functional. The note with it: 33.3 µM.

The target in assay [7] is T3, Proteasome subunit beta (Trypanosoma cruzi) (UniProt O96673).
T3 sequence (whole entry): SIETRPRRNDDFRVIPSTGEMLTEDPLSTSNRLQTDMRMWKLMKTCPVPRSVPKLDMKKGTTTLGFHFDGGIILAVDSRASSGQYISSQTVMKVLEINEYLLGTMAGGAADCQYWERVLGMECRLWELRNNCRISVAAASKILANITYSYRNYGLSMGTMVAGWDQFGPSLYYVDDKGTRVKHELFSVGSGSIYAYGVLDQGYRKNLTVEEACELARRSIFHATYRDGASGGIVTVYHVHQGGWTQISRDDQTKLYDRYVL
The assay is described as follows: Trypanosoma cruzi proteasome chymotrypsin-like activity (TcProtChymo) assay. Note: in the data most compounds retested in dose-response had high values. The format is functional. The note with it: 9.37 µM.

Assay [8] is filed under the species Homo sapiens. The assay is described as follows: To identify inhibition of the IFN signalling (Jak-Stat) pathway via expression of an eGFP reporter gene under the control of an IFN-stimulated response element (ISRE) containing MxA promoter. Format: functional. The following applies: 30 µM. Background: In a reporter assay the amount or activity of a reporter protein is the signal.

Assay [9] deals with T4, Tyrosyl-tRNA synthetase, putative (Trypanosoma cruzi (strain CL Brener)) (UniProt Q4DSP6).
T4 sequence (whole entry): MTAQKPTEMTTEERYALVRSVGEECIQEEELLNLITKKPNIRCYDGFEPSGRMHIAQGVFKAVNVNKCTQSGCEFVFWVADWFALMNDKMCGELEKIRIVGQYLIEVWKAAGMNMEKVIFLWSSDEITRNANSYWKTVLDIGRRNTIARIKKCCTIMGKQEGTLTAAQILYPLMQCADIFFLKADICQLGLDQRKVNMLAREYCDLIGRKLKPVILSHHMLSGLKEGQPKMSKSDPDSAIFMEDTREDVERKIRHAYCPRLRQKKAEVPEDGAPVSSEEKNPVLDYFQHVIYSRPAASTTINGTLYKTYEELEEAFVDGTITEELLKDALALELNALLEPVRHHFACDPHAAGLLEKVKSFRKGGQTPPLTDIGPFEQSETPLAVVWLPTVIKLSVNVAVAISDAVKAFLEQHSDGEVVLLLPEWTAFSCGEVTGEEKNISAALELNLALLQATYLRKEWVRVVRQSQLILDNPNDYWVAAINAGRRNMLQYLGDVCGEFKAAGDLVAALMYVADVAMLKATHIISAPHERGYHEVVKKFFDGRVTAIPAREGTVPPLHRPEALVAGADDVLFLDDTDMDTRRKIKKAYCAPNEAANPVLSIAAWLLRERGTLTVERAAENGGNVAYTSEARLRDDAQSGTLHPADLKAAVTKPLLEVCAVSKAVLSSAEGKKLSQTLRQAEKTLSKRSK
Description: Trypanosoma cruzi tyrosyl tRNA synthetase (TcYRS) _High Tyrosine SOP. Note: in the data most compounds retested in dose-response had high values. The following applies: 30 µM. Format: functional.

Assay [10] addresses T4, Tyrosyl-tRNA synthetase, putative (Trypanosoma cruzi (strain CL Brener)). Description: Trypanosoma cruzi tyrosyl tRNA synthetase (TcYRS) SOP. The format is functional. The note with it: 30 µM.
The target in assay [11] is Chromo domain-containing protein 1 (Saccharomyces cerevisiae (strain ATCC 204508 / S288c) (Baker's yeast)) (UniProt P32657). The assay is described as follows: ScCHD-1 Enzyme Inhibition Assay. Note: in the data most compounds retested in dose-response had high values. The format is functional. The following applies: 30 µM.
Chromo domain-containing protein 1 (Saccharomyces cerevisiae (strain ATCC 204508 / S288c) (Baker's yeast)), sequence (P32657 whole entry, the tested form may be a part): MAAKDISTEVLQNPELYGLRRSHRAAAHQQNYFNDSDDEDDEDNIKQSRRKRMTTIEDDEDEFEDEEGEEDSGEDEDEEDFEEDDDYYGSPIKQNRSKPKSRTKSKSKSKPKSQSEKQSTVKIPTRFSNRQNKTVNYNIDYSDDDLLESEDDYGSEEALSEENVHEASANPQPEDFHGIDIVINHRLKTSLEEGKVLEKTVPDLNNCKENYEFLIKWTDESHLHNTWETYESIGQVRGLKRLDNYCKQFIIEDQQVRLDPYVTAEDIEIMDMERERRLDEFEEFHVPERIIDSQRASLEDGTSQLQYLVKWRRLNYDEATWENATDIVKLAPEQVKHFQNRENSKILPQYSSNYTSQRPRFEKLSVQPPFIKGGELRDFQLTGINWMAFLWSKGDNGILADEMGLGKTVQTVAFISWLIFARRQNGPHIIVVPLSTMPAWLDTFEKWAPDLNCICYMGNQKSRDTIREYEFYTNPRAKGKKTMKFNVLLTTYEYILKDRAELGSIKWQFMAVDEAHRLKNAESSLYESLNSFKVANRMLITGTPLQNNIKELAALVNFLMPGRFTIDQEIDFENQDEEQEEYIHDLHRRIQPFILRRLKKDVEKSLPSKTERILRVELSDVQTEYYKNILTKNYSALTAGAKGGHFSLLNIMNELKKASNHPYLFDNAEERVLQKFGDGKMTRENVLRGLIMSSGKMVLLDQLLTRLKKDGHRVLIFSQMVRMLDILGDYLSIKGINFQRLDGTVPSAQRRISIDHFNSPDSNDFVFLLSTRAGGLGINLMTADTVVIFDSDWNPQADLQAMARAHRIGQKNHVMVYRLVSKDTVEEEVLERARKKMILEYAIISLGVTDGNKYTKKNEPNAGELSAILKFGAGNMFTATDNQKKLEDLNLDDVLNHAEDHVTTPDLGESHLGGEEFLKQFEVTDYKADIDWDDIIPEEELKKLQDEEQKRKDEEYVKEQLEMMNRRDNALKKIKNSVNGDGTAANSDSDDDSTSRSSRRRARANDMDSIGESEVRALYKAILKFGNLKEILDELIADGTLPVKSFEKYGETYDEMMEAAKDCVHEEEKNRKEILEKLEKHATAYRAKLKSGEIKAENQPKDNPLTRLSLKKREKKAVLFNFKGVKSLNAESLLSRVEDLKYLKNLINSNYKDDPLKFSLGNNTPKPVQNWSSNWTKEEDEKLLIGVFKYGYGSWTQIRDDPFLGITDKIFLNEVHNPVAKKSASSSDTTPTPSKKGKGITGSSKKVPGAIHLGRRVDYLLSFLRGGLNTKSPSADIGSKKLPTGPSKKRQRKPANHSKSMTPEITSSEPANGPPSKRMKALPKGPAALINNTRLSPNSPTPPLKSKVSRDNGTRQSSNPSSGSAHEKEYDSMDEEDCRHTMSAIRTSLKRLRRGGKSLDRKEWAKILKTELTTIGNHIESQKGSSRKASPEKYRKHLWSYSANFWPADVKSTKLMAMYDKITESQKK

Sialic acid-binding Ig-like lectin 9 (Homo sapiens), sequence (Q9Y336 whole entry): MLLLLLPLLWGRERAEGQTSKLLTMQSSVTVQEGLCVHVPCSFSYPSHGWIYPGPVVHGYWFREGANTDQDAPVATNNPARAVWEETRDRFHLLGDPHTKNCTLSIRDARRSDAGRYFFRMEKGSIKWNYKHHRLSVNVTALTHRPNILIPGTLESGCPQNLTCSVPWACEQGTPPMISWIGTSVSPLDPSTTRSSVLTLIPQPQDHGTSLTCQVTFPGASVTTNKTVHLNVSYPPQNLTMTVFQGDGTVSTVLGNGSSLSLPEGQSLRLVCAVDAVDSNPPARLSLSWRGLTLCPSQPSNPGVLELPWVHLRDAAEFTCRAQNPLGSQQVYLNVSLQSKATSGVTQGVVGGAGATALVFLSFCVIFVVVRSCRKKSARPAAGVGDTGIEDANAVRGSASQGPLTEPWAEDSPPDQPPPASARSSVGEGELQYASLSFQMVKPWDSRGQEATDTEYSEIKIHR

In the case of `CC(=O)N(Cc1ncc(C(C)C)o1)C1CCN(Cc2ncc[nH]2)C1` (stereo unspecified), the Percent Effect was -1% in [1]; 10.8% in assay [2]; -3.5% in assay [3]; -1.85% in [4]; 3.99% in assay [5]; -3.14% in assay [6]. In addition, the Percent Effect in [7] is 5.21%; in assay [8], 6.45%; in assay [9] it was 13.9%; in assay [10] it was 25.6%; in assay [11], -5.05%.

Turning to `Cc1[nH]ccc1C(=O)Nc1cccc(CN2CCC(CO)CC2)c1`, the Percent Effect is -3.65% in [1]; 23.7% in [2]; -7.05% in assay [3]; -13.3% in [4]; 0.876% in assay [5]; -17.8% in assay [6]. Moreover, the Percent Effect in assay [7] was 8.34%; in [8], 30.6%; in assay [9], 3.19%; in assay [10], 13%; in assay [11], -9.32%.

Consider `COc1cc(CNc2cnn(C)c2)cc2c1OCCO2`, for which the Percent Effect in [1] is -3.52%; in [2], -13.2%; in assay [3] it was -22.5%; in assay [4], 3.9%; in [5] it was 1.5%; in assay [6], -1.15%. Moreover, the Percent Effect in [7] was 4.68%; in assay [8], -1.15%; in assay [9], -13.2%; in assay [10], -14.6%; in [11], -4.73%.

For `COc1ccc(OCCCN2CCOC(Cn3cccn3)C2)cc1` (stereo unspecified), the Percent Effect was -8.28% in assay [1]; 3.8% in assay [2]; 9.54% in assay [3]; 3.31% in assay [4]; -1.74% in assay [5]; 1.94% in [6]. Further, the Percent Effect in assay [7] was 2.74%; in [8] it was 28.6%; in assay [9], 1.04%; in [10], 2.53%; in [11], -3.35%.

As to `CN(C)c1ncnc2c1CCN(CC1CCOC1)CC2` (stereo unspecified), the Percent Effect in assay [1] was -2.84%; in assay [2], 8.11%; in [3] it was 4.65%; in assay [4], -0.235%; in assay [5] it was -3.42%; in [6], -2.87%. For the same molecule, the Percent Effect is 18.6% in [7]; -8.93% in assay [8]; 3.24% in assay [9]; 15.4% in assay [10]; 0.421% in assay [11].

With `CCc1c(C(=O)N2CCN(c3ncccn3)CC2)cnn1C(C)(C)C`, the Percent Effect was -1.49% in [1]; 21.1% in [2]; -5.24% in assay [3]; 0.163% in [4]; 0.0934% in assay [5]; 1.44% in assay [6]. For the same molecule, the Percent Effect was 13.3% in assay [7]; 9.72% in assay [8]; 4.43% in assay [9]; 18.5% in [10]; -8.38% in assay [11].

`CCNC(=O)c1nnn(Cc2ccccc2)c1OC`: the Percent Effect was -3.93% in assay [1]; 1.33% in [2]; 3.51% in assay [3]; 5.7% in assay [4]; -0.197% in assay [5]; -8.63% in assay [6]. For the same molecule, the Percent Effect in assay [7] is 7.95%; in [8] it was -9.5%; in assay [9] it was 5.29%; in [10] it was 7.69%; in assay [11] it was -2.11%.

On to `CC(=O)N(Cc1noc(C2CC2)n1)C1CCN(Cc2cccnc2)C1` (stereo unspecified), for which the Percent Effect in [1] is -2.68%; in assay [2] it was 13.5%; in assay [3], -6.59%; in assay [4] it was 0.785%; in assay [5], -1.76%; in [6], -0.185%. Also, the Percent Effect in assay [7] is 2.51%; in assay [8], 12.5%; in assay [9], 4.95%; in assay [10], 18.3%; in assay [11], -7.09%.

Regarding `COc1cc(CNC2CCCc3c2cnn3C)cc(OC)c1` (stereo unspecified), the Percent Effect in assay [1] is -5.5%; in assay [2], 8.11%; in [3] it was 139%; in assay [4], 9.27%; in assay [5] it was 1.6%; in [6], -3.61%. Also, the Percent Effect is -1.44% in [7]; 2.92% in [8]; 5.42% in assay [9]; 3.7% in assay [10]; -10% in [11].

For `Cc1nc(CN2CCCN(C(=O)c3ccccn3)CC2)oc1C`, the Percent Effect is -1.98% in assay [1]; 7.79% in assay [2]; 0.524% in assay [3]; -0.904% in assay [4]; -0.686% in assay [5]; 4% in assay [6]. For the same molecule, the Percent Effect in assay [7] was 10.8%; in [8], 33%; in assay [9], 2.86%; in assay [10] it was 11.8%; in [11] it was -5.21%.

Turning to `Cn1ccc(C(=O)N2CCCC(n3cncn3)C2)cc1=O` (stereo unspecified), the Percent Effect in assay [1] was -7.5%; in [2], 10.4%; in assay [3], -3.42%; in [4], 0.542%; in assay [5], 5.97%; in assay [6] it was -6.11%. Also, the Percent Effect was 11.9% in assay [7]; -3.24% in assay [8]; 3.81% in assay [9]; 9.41% in [10]; -18.8% in assay [11].
